Measured potencies and affinities stand elsewhere. Records with an inconclusive call do not appear.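 The calls were made as follows: active = fitted half-maximal concentration no higher than twice the top tested dose, in every repeat run; inconclusive = repeat runs disagree, poor fit, or flat partial inhibition; inactive = the rest.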
molecular target: Endoplasmic reticulum aminopeptidase 1 (Homo sapiens) (UniProt Q9NZ08); experiment: ERAP1 aminopeptidase inhibitors, dose response, biochemical, cherry-pick, set 2, plate reader (AID 743314); conditions: Recombinant ERAP1, Leu-AMC fluorescence, 60 min; series mostly up to 11 µM; activity change, negative = inhibition: at the top concentration;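 also: 0% = neutral control wells and -100% = L-leucinethiol positive control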
Sequence (Q9NZ08 whole entry, looked up): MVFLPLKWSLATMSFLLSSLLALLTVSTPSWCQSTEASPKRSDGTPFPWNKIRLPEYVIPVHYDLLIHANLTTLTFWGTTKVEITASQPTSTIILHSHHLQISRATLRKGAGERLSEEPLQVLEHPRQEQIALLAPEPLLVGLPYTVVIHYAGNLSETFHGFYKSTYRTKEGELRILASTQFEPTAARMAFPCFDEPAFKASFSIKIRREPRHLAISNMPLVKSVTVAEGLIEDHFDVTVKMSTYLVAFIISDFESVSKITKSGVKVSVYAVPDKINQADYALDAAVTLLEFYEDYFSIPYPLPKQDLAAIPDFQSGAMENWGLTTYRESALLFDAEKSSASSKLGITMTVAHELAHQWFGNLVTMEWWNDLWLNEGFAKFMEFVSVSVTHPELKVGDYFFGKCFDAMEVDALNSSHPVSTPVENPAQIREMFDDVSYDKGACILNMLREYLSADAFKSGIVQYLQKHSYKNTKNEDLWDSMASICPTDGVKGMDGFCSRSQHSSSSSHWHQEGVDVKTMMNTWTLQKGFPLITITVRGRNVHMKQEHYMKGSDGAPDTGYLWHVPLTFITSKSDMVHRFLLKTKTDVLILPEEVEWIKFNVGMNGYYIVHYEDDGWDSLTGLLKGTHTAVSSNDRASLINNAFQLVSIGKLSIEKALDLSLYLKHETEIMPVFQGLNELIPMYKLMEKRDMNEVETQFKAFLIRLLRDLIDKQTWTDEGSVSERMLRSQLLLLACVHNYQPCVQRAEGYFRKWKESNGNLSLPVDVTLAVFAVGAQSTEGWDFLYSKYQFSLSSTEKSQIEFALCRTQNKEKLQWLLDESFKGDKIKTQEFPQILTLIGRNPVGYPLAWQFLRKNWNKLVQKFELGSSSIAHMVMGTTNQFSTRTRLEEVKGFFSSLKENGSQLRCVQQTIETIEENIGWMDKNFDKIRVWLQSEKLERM

Activity change, negative = inhibition, inactive:
C[C@@H]1CCCCO[C@@H](CN(C)C)[C@H](C)CN([C@@H](C)CO)C(=O)c2cc(NS(=O)(=O)c3ccc(Cl)cc3)ccc2O1 22.3%
COc1ccc(CN(C)C[C@@H]2OCCCC[C@H](C)Oc3ccc(NS(=O)(=O)c4cccs4)cc3C(=O)N([C@H](C)CO)C[C@H]2C)cc1 20% [at 10 µM]
C[C@H](CO)N1C[C@H](C)[C@@H](CN(C)C(=O)Nc2ccccc2)Oc2ccc(NC(=O)c3ccncc3)cc2C1=O -11.5%
Cc1ccc(C)c(NC(=O)C2CC(O)CN2C(=O)Oc2ccccc2)c1 (stereo unspecified) -1.41%
C[C@@H]1CN([C@@H](C)CO)C(=O)c2cc(NC(=O)CCN3CCOCC3)ccc2O[C@H]1CN(C)S(=O)(=O)c1ccccc1 22.1%
Cc1noc(C)c1NC(=O)N(C)C[C@H]1Oc2c(NC(=O)Nc3ccc(F)cc3)cccc2C(=O)N([C@H](C)CO)C[C@@H]1C 44.6%
COc1ccc(NC(=O)Nc2ccc3c(c2)C(=O)N([C@@H](C)CO)C[C@H](C)[C@H](CN(C)Cc2ccc(C(=O)O)cc2)OCCCC[C@H](C)O3)cc1 48.4%
C[C@@H]1CN([C@@H](C)CO)C(=O)c2cc(NS(=O)(=O)c3ccc(Cl)cc3)ccc2O[C@@H](C)CCCCO[C@@H]1CN(C)C 20.4%
COc1ccc(CN(C)C[C@H]2OCCCC[C@H](C)Oc3ccc(NS(=O)(=O)c4cccs4)cc3C(=O)N([C@H](C)CO)C[C@H]2C)cc1 14.9%
Cc1ccc(SC(C)C(=O)NCc2ccncc2)cc1 (stereo unspecified) 3.37%
O=C(COC(=O)c1ccc(CO)cc1)Nc1ccc2ccccc2c1 1.79%

Reference: PubChem BioAssay AID743314 (Broad Institute, 2014)
